# Assay results: PubChem BioAssay (Tox21)
# Records with an inconclusive call do not appear. Where a call stands in place of a potency, no number is given. The source made the active and inactive calls. Unless noted, the call rests on the fitted dose curve; in most records, active means well fitted curve in the direction sought with a large enough effect in the repeat runs; inconclusive means weak or mixed curves; inactive means no such curve, though single readings can be large; an effect the other way counts as inactive or inconclusive.
# Experiments:
# [1] = biological target: Aryl hydrocarbon receptor (Homo sapiens) (UniProt P35869); test: qHTS assay to identify small molecule that activate the aryl hydrocarbon receptor (AhR) signaling pathway (AID 743085);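 further: HG2L7.5c1 human HepG2 liver cells with stably integrated DRE-driven firefly reporter; series mostly up to about 70 µM; nearly all actives have a fitted effect of over 15% in size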
# Chain of Aryl hydrocarbon receptor (Homo sapiens) (P35869 whole entry, looked up): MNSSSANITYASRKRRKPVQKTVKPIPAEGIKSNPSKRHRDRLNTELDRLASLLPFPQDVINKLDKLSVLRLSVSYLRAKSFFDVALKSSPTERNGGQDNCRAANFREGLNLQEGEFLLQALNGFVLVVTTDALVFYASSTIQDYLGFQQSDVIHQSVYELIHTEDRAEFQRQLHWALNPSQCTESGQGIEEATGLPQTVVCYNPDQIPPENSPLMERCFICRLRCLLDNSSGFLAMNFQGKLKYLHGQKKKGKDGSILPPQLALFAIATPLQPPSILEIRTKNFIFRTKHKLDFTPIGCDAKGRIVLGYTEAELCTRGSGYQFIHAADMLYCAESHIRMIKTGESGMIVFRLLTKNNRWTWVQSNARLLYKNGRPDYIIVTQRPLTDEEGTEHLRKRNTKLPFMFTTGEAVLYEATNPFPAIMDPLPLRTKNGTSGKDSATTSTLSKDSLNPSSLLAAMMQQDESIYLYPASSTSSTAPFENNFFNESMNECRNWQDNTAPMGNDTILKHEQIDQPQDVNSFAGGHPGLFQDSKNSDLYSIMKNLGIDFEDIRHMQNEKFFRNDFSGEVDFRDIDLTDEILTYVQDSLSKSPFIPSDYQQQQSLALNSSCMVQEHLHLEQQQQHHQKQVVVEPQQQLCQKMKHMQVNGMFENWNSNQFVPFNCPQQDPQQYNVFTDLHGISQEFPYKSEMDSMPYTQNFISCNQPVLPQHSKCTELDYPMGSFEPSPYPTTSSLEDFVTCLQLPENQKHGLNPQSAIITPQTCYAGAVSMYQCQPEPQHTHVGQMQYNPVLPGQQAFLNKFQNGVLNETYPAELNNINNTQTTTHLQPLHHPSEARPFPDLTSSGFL
# Procedure, shortened: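 Compounds were tested in HepG2 hepatocellular carcinoma cells harbouring a stably integrated luciferase gene under control of 20 DREs. Increased reporter signal after 24 h treatment at 37C was taken as AhR activation.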
# [2] = qHTS assay to identify small molecule that activate the aryl hydrocarbon receptor (AhR) signaling pathway - cell viability counter screen (AID 743086);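 further: HepG2 liver cells carrying the AhR DRE luciferase reporter; series mostly up to about 70 µM; nearly all actives have a fitted effect of over 45% in size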
# Procedure, shortened: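 HepG2-AhR-luc (HG2L7.5c1) cells, 4000/well, treated 24 h at 37 C with compound; viability measured as CellTiter-Fluor fluorescence after 30 min in the same wells as the luciferase read.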
# [3] = biological target: Peroxisome proliferator-activated receptor gamma (Homo sapiens) (UniProt P37231); test: qHTS assay to identify small molecule agonists of the peroxisome proliferator-activated receptor gamma (PPARg) signaling pathway (AID 743094; active means well fitted activation curve with a large enough effect in the signal ratio in the repeat runs, not every such curve was filed as active; the % refers to the signal ratio)
# Chain of Peroxisome proliferator-activated receptor gamma (Homo sapiens) (P37231 whole entry, looked up): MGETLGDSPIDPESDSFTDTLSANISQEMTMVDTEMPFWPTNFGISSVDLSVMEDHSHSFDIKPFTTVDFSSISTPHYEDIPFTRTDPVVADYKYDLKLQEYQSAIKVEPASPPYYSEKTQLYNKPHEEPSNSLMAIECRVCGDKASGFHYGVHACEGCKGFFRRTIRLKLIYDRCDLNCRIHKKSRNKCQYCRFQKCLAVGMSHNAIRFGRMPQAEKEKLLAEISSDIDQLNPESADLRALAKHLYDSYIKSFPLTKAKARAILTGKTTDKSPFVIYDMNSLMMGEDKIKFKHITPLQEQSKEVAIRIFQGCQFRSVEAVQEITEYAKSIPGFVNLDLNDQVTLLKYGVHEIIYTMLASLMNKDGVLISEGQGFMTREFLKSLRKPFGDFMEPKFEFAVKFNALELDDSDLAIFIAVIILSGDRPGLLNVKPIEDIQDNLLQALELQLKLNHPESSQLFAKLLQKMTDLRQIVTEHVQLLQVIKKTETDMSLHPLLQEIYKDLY
# Procedure, shortened: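 Beta-lactamase FRET fluorescence was the read-out after a 1 h room-temperature substrate step, following 17 h compound treatment at 37C of HEK293H cells expressing a UAS-driven bla reporter responsive to PPARg.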
# [4] = biological target: Peroxisome proliferator-activated receptor gamma (Homo sapiens) (UniProt P37231); test: qHTS assay to identify small molecule antagonists of the peroxisome proliferator-activated receptor gamma (PPARg) signaling pathway (AID 743191; calls by dose curve; further: nearly all actives have a fitted effect of over 30% in size; further: potency means the concentration at half of the fitted maximal effect)
# Procedure, shortened: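 GeneBLAzer PPARg UAS-bla HEK293H cells, 5 h post-plating, exposed to compounds 17 h at 37C. LiveBLAzer B/G FRET substrate added for 1 h at room temperature; beta-lactamase reporter read by fluorescence intensity.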
# [5] = qHTS assay to identify small molecule antagonists of the peroxisome proliferator-activated receptor gamma (PPARg) signaling pathway - cell viability counter screen (AID 743194); settings: Potency: co-treated with 50 nM rosiglitazone unless noted; further: nearly all actives have a fitted effect of over 55% in size
# Procedure, shortened: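 Cytotoxicity counter screen in PPARg-bla HEK293H cells, same wells as reporter assay. Compounds plus 50 nM rosiglitazone (final) for 17 h at 37 C, then viability read by CellTiter-Glo luminescence.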
# [6] = qHTS assay for small molecule agonists of the antioxidant response element (ARE) signaling pathway (AID 743202; active means well fitted activation curve with a large enough effect in the signal ratio in the repeat runs, not every such curve was filed as active; the % refers to the signal ratio; further: potency means the concentration at half of the fitted maximal effect)
# Procedure, shortened: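 Agonist mode reporter screen: HepG2 cells with ARE-controlled beta-lactamase are incubated with test compounds for 16 h at 37 C, and beta-lactamase activity is measured as fluorescence of cleaved B/G FRET substrate.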
# [7] = qHTS assay for small molecule agonists of the antioxidant response element (ARE) signaling pathway - cell viability counter screen (AID 743203; calls by dose curve; further: nearly all actives have a fitted effect of over 55% in size)
# Procedure, shortened: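 HepG2 cells carrying ARE-driven beta-lactamase; 2,000 cells/well; 5 hrs plating; compound pinned from DMSO; 16 hrs 37C/5% CO2; CellTiter-Glo added; 30 min RT; luminescence.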
# [8] = qHTS assay to identify small molecule agonists of the peroxisome proliferator-activated receptor delta (PPARd) signaling pathway - cell viability counter screen (AID 743211); further: nearly all actives have a fitted effect of over 55% in size
# Procedure, shortened: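 Counter screen for cytotoxicity run in parallel with the PPARd reporter screen. Beta-lactamase reporter HEK293H cells exposed to compounds 17 h; ATP-based CellTiter-Glo luminescence quantified viability.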
# [9] = biological target: Peroxisome proliferator-activated receptor delta (Homo sapiens) (UniProt Q03181); test: qHTS assay to identify small molecule agonists of the peroxisome proliferator-activated receptor delta (PPARd) signaling pathway (AID 743212; calls by dose curve)
# Chain of Peroxisome proliferator-activated receptor delta (Homo sapiens) (Q03181 whole entry, looked up): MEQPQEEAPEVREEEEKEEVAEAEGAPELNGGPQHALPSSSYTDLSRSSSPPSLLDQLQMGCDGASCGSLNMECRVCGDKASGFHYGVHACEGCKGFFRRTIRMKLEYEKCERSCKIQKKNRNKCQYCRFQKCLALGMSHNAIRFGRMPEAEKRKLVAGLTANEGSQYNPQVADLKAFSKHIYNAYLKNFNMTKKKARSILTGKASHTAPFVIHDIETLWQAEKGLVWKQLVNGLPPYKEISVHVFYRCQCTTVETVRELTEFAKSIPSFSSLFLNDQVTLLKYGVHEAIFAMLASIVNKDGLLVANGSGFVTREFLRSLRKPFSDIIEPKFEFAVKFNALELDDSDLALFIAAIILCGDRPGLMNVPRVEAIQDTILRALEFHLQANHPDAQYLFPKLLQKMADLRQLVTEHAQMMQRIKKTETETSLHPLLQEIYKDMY
# Procedure, shortened: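 Quantitative high-throughput agonist screen in a HEK293H beta-lactamase reporter line under UAS control. Compounds in DMSO, at 37 C. Fluorescence read after 2 h with FRET substrate at room temperature.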
# [10] = qHTS assay to identify small molecule antagonists of the peroxisome proliferator-activated receptor delta (PPARd) signaling pathway - cell viability counter screen (AID 743213); further: nearly all actives have a fitted effect of over 50% in size
# Procedure, shortened: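 HEK293H PPARd UAS-bla cells, 5 h pre-incubation, compound + L165041 300 nM final, 17 h 37 C; B/G FRET substrate 2 h RT; then CellTiter-Glo 30 min RT, luminescence.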
# [11] = biological target: Peroxisome proliferator-activated receptor delta (Homo sapiens) (UniProt Q03181); test: qHTS assay to identify small molecule antagonists of the peroxisome proliferator-activated receptor delta (PPARd) signaling pathway (AID 743215; active means well fitted inhibition curve with a large enough effect in the signal ratio in the repeat runs, not every such curve was filed as active; the % refers to the signal ratio;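 further: cells stimulated with agonist L165041 at 300 nM final during compound exposure; series mostly up to about 62 µM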)
# Procedure, shortened: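 Read-out is beta-lactamase FRET fluorescence, measured 2 h after substrate addition at room temperature. Beforehand, UAS-bla HEK293H cells carrying the PPARd reporter were exposed to compounds with L165041 at 300 nM final for 17 h at 37 C.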
# [12] = biological target: Bile acid receptor (Homo sapiens) (UniProt Q96RI1); test: qHTS assay to identify small molecule antagonists of the farnesoid-X-receptor (FXR) signaling pathway (AID 743217; active means well fitted inhibition curve with a large enough effect in the signal ratio in the repeat runs, not every such curve was filed as active; the % refers to the signal ratio)
# Chain of Bile acid receptor (Homo sapiens) (Q96RI1 whole entry, looked up): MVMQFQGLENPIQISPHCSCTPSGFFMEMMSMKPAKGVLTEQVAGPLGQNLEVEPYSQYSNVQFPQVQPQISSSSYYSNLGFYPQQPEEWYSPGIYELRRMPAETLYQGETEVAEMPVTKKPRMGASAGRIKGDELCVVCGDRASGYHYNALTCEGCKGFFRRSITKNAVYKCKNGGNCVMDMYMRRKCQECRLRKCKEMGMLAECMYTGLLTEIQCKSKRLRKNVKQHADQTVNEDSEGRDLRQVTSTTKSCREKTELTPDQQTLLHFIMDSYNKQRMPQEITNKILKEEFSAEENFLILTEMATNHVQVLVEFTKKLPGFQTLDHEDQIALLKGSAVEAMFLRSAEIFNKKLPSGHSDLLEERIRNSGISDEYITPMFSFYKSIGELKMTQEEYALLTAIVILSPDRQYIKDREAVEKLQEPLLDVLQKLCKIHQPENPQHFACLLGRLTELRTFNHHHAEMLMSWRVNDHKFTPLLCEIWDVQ
# Procedure, shortened: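 HEK 293T FXR-UAS-bla, 5000 cells/well; compound + CDCA 50 uM final; 16 h, 37 °C; B/G FRET substrate 2 h RT; fluorescence.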
# [13] = qHTS assay to identify small molecule agonists of the farnesoid-X-receptor (FXR) signaling pathway - cell viability counter screen (AID 743218); further: nearly all actives have a fitted effect of over 45% in size
# Procedure, shortened: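 HEK 293T FXR-bla cells; 5 h pre-incubation, 16 h compound exposure at 37 C; LiveBLAzer substrate 2 h RT, then CellTiter-Glo 30 min RT, luminescence.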
# [14] = biological target: Bile acid receptor (Homo sapiens) (UniProt Q96RI1); test: qHTS assay to identify small molecule agonists of the farnesoid-X-receptor (FXR) signaling pathway (AID 743220; active means well fitted activation curve with a large enough effect in the signal ratio in the repeat runs, not every such curve was filed as active; the % refers to the signal ratio)
# Procedure, shortened: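 Beta-lactamase reporter under UAS control in GeneBLAzer FXR HEK 293T cells (5000/well) measured with LiveBLAzer FRET substrate after 2 h at room temperature. Compound exposure lasted 16 h at 37C.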
# [15] = qHTS assay to identify small molecule antagonists of the farnesoid-X-receptor (FXR) signaling pathway - cell viability counter screen (AID 743221; active means well fitted cell-killing curve with a large enough effect in the repeat runs, not every such curve was filed as active; further: nearly all actives have a fitted effect of over 50% in size)
# Procedure, shortened: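 Multiplexed counter screen: viability of FXR-bla HEK 293T cells under agonist stimulation by chenodeoxycholic acid (50 uM, final) and test compound for 16 h at 37 C, measured by CellTiter-Glo luminescence in the reporter wells.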
# [16] = biological target: Vitamin D3 receptor (Homo sapiens) (UniProt P11473); test: qHTS assay to identify small molecule agonists of the vitamin D receptor (VDR) signaling pathway (AID 743222; calls by dose curve)
# Chain of Vitamin D3 receptor (Homo sapiens) (P11473 whole entry, looked up): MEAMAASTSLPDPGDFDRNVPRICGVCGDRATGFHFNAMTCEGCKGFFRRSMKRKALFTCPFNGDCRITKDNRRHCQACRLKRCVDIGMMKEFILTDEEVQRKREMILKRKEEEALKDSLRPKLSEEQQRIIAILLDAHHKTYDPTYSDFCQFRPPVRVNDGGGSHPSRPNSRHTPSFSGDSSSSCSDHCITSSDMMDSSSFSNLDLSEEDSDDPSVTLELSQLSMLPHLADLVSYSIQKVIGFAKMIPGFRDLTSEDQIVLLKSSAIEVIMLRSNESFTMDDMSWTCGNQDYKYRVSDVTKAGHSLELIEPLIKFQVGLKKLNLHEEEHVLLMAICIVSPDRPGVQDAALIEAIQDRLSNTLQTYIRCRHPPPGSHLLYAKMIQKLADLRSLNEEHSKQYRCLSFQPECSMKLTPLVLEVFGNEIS
# Procedure, shortened: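 VDR-bla cells, 2,000/well; 4 h preincubation 37C; cpd (DMSO) 16 h; LiveBLAzer B/G substrate 2 h RT; fluorescence intensity read.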
# [17] = biological target: Vitamin D3 receptor (Homo sapiens) (UniProt P11473); test: qHTS assay to identify small molecule antagonists of the vitamin D receptor (VDR) signaling pathway (AID 743223; active means well fitted inhibition curve with a large enough effect in the signal ratio in the repeat runs, not every such curve was filed as active; the % refers to the signal ratio)
# Procedure, shortened: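 Cells carrying a VDR-driven beta-lactamase reporter (VDR-bla) were co-treated with compound and 3 nM final 1alpha,25-dihydroxyvitamin D3 for 16 h at 37C; reporter activity was measured as FRET substrate fluorescence after 2 h at room temperature.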
# [18] = qHTS assay to identify small molecule agonists of the vitamin D receptor (VDR) signaling pathway - cell viability counter screen (AID 743224); further: series mostly up to about 63 µM; nearly all actives have a fitted effect of over 50% in size
# Procedure, shortened: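 Luminescence from CellTiter-Glo, read after 30 min at room temperature, reports viability of VDR-bla cells treated with compounds for 16 h at 37C in the wells used for the beta-lactamase FRET read.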
# [19] = qHTS assay for small molecule activators of the heat shock response signaling pathway - cell viability counter screen (AID 743209); further: nearly all actives have a fitted effect of over 50% in size
# Procedure, shortened: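 Luminescence from CellTiter-Glo, added after the beta-lactamase FRET read, gave the viability signal. Cells were HSE-bla HeLa treated with DMSO-dissolved compounds for 5 h at 37 C following overnight plating.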
# [20] = qHTS assay for small molecule activators of the heat shock response signaling pathway (AID 743210; active means well fitted activation curve with a large enough effect in the signal ratio in the repeat runs, with a control signal flat, not every such curve was filed as active; the % refers to the signal ratio;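 further: HeLa cells with beta-lactamase reporter driven by heat shock elements; series mostly up to about 63 µM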)
# Procedure, shortened: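 Quantitative high-throughput format using an engineered HeLa line in which heat shock response elements drive beta-lactamase; after 5 h with compound, cells received a B/G FRET substrate and fluorescence was read.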
Structure (SMILES),Potency [1],Potency [2],Potency [3],Potency [4],Potency [5],Potency [6],Potency [7],Potency [8],Potency [9],Potency [10],Potency [11],Potency [12],Potency [13],Potency [14],Potency [15],Potency [16],Potency [17],Potency [18],Potency [19],Potency [20]
Cc1ccn2nc(S(=O)(=O)Nc3c(F)cccc3F)nc2n1,inactive,inactive,inactive,inactive,inactive,inactive,inactive,inactive,inactive,inactive,inactive,inactive,inactive,inactive,inactive,inactive,inactive,inactive,,
O=P(Cl)(Cl)Cl,inactive,inactive,inactive,inactive,,inactive,inactive,inactive,,,inactive,,inactive,,inactive,,,inactive,inactive,inactive
Nc1nc(N)nc(Cl)n1,inactive,inactive,inactive,inactive,inactive,inactive,inactive,inactive,,inactive,,,inactive,,inactive,,,inactive,inactive,
CCCCN(CCCC)C(=S)[S-].CCCCN(CCCC)C(=S)[S-].[Ni+2],inactive,inactive,inactive,inactive,inactive,inactive,inactive,inactive,,inactive,,,inactive,,inactive,inactive,inactive,inactive,inactive,inactive
ClCBr,inactive,inactive,inactive,inactive,inactive,,inactive,inactive,inactive,inactive,inactive,inactive,inactive,inactive,inactive,inactive,,inactive,inactive,inactive
ClSC(Cl)(Cl)Cl,inactive,inactive,inactive,inactive,inactive,inactive,inactive,inactive,inactive,,inactive,,,,inactive,,,inactive,inactive,
CCC1(CC)C(=O)N=C(O)NC1=O,inactive,inactive,inactive,inactive,inactive,,inactive,inactive,inactive,inactive,inactive,,inactive,,inactive,inactive,inactive,inactive,inactive,inactive
N#CCCl,inactive,inactive,inactive,inactive,inactive,,inactive,inactive,,inactive,,inactive,inactive,inactive,inactive,inactive,inactive,,inactive,
CCCCON=O,inactive,inactive,inactive,inactive,inactive,inactive,inactive,inactive,inactive,inactive,inactive,,inactive,,inactive,inactive,inactive,inactive,inactive,inactive
CCC(C)Br (stereo unspecified),inactive,inactive,inactive,inactive,inactive,inactive,inactive,,inactive,inactive,inactive,,inactive,,inactive,inactive,inactive,,,inactive
C#CC1(O)CCCCC1,inactive,inactive,inactive,inactive,inactive,inactive,inactive,inactive,,inactive,,,inactive,,inactive,,,inactive,inactive,
C#CCO,inactive,inactive,inactive,inactive,inactive,inactive,inactive,inactive,inactive,inactive,inactive,,inactive,,inactive,inactive,inactive,inactive,inactive,
O=C(Cl)c1ccccc1F,inactive,inactive,inactive,inactive,,inactive,inactive,inactive,inactive,inactive,inactive,inactive,inactive,inactive,inactive,inactive,inactive,inactive,inactive,inactive
CCOP(=O)(Sc1ccccc1)Sc1ccccc1,inactive,inactive,inactive,54.9 µM (active),inactive,,inactive,inactive,inactive,inactive,inactive,inactive,,,inactive,inactive,inactive,,inactive,
CNN,inactive,inactive,inactive,inactive,inactive,inactive,inactive,,,inactive,,,inactive,,inactive,,,inactive,inactive,
COc1ccc2c3c1O[C@H]1[C@H](O)CC[C@H]4[C@@H](C2)N(C)CC[C@@]341,inactive,inactive,inactive,inactive,inactive,,inactive,inactive,inactive,inactive,inactive,,inactive,,inactive,,,inactive,,
c1cc[n+]2c(c1)-c1cccc[n+]1CC2,inactive,inactive,inactive,inactive,inactive,10.6 µM (active),inactive,inactive,inactive,inactive,inactive,,inactive,,inactive,inactive,,inactive,inactive,
